The nature of assay [1]: Cell Viability - Jurkat (AID 426;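 active = dose-dependent loss of cell ATP signal giving a full or clear fitted curve, ranked by lower potency value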;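 also: potency is read from the fitted curve at half-maximal effect; cells exposed to compound for 40 hours at 37 °C before ATP read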). The following applies: qHTS. The method in brief: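 Luminescent ATP read-out (CellTiter-Glo, 20 min at room temperature) after 40 hr compound exposure at 37 °C of Jurkat E6-1 cells, 5000/well. Decreased ATP taken as cytotoxicity; AC50 from standard Hill equation.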
In assay [2] the target is Mitogen-activated protein kinase 10 (Mus musculus) (UniProt Q61831). The assay is described as follows: JNK3 AlphaScreen Assay (AID 530; active = well fitted curve in either direction with a large enough effect, not every such curve was filed as active;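 also: kinase came from lysate of stimulated human HepG2 cells; signal reports phosphorylation of biotinylated GST-cJun 1-79 at Ser73 with 10 µM ATP; % is scaled to controls: 0 for no effect and ±100 for the full control effect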). Conditions: JNK3 lysate, c-Jun phosphorylation; series mostly up to 57.1 µM. The essentials: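 Kinase buffer: 20 mM Tris-HCl pH 7.6, 10 mM MgCl2, 1 mM DTT, 0.1 mM Na3VO4, 0.01% Tween-20; ATP 10 uM. Substrate biotin-GST-cJun(1-79), enzyme from activated HepG2 lysates. Detection by Ser73 phospho-antibody AlphaScreen.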
In general terms: Bead proximity is the source of the signal in Alpha formats.

A short description of assay [3]: Cell Viability - H-4-II-E (AID 543).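 Also: cells exposed to compound for 40 hours; % is scaled to controls: 0 for no effect and ±100 for the full control effect; nearly all actives have a fitted effect of over 35% in size.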 Conditions: H-4-II-E rat hepatoma viability; series mostly up to 92.2 µM. The method in brief: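 qHTS, rat hepatoma H-4-II-E, 1500 cells/well; 40 hr compound exposure, 37 °C; CellTiter-Glo ATP luminescence after 20 min RT; AC50 by standard Hill fit.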
Assay [4] addresses Cytochrome P450 3A4 (Homo sapiens) (UniProt P08684). Description: qHTS Assay for Inhibitors and Substrates of Cytochrome P450 3A4 (AID 884). Also: % is scaled to controls: 0 for no effect and ±100 for the full control effect; nearly all actives have a fitted effect of over 50% in size. The following applies: recombinant CYP3A4, Luciferin-PPXE luminescence; series mostly up to 57.1 µM. The method in brief: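 Luminescent readout of luciferin produced by CYP3A4 (20 nM) dealkylation of Luciferin-PPXE, 25 uM (its KM). NADPH-driven reaction ran 60 min at RT after 10 min compound preincubation; data scaled to 57 uM ketoconazole as 100% inhibition.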
A general note: qHTS replaces the single test concentration by a dilution series.

Assay [5] is described as follows: Cell Viability - LYMP2-001 (AID 921).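 Also: 0% = DMSO only and full inhibition = tetraoctylammonium bromide control wells; nearly all actives have a fitted effect of over 70% in size.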 Conditions: LYMP2-001 lymphoblastoid cell viability; series mostly up to 92.2 µM. The method in brief: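 Cellular ATP loss read by luciferase luminescence after 24 h compound exposure at 37 C in complete medium. LYMP2-001 lymphoblastoid cells, 2500/well; qHTS concentration-response data fitted with Hill equation for AC50.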

Assay [6] can be described thus: MultiTox-Fluor Cytotoxicity Assay - LYMP1-002 - Dead Cells (AID 960).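 Also: 0% = DMSO and 100% = tetraoctylammonium bromide; nearly all actives have a fitted effect of over 60% in size.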 The following applies: LYMP1-002 lymphoblastoid cells, dead-cell protease fluorescence; series mostly up to 46.1 µM. The essentials: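 Readout: fluorescence at 485/520 from cell-impermeant bis-AAF-R110 cleaved by proteases leaking from damaged cells. LYMP1-002 lymphoblastoid line, 16 hr compound treatment at 37 C, concentration-response in qHTS format; Hill-equation AC50 values.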

Assay [7] can be described thus: Cell Viability - LYMP2-024 (AID 988).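 Also: cells exposed to compound for 24 hr at 37 °C; plate controls were DMSO only for no effect and 92 µM tetraoctylammonium bromide for full effect; nearly all actives have a fitted effect of over 60% in size.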 Conditions: LYMP2-024 lymphoblastoid cell viability; series mostly up to 92.2 µM. The method in brief: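 ATP-based luminescence (CellTiter-Glo, 30 min RT) after 24 h compound exposure at 37 C of 2500 lymphoblastoid cells/well; decrease in ATP taken as cytotoxicity. qHTS concentration-response fitted to standard Hill equation for AC50.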

Assay [8] deals with Estrogen receptor (Homo sapiens) (UniProt P03372). Description: qHTS assay for small molecule antagonists of estrogen receptor alpha signaling (AID 588513; active = well fitted curve in the direction sought with a large enough effect in the signal ratio, with a control signal flat, not every such curve was filed as active; the % refers to the signal ratio; also: % is scaled to controls: 0 for no effect and ±100 for the full control effect). The following applies: ER-alpha-UAS-bla HEK293, beta-lactamase ratio, antagonist mode; series mostly up to 76.9 µM. The essentials: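 Antagonist mode: inhibition of 0.5 nM 17-beta-estradiol-driven beta-lactamase reporter in HEK 293 ER-alpha-UAS-bla cells, 18 h at 37C, CCF4 readout after 2 h at RT. Normalised to estradiol and DMSO; titration fitted to Hill.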
Sequence of Estrogen receptor (Homo sapiens) (P03372 whole entry, looked up): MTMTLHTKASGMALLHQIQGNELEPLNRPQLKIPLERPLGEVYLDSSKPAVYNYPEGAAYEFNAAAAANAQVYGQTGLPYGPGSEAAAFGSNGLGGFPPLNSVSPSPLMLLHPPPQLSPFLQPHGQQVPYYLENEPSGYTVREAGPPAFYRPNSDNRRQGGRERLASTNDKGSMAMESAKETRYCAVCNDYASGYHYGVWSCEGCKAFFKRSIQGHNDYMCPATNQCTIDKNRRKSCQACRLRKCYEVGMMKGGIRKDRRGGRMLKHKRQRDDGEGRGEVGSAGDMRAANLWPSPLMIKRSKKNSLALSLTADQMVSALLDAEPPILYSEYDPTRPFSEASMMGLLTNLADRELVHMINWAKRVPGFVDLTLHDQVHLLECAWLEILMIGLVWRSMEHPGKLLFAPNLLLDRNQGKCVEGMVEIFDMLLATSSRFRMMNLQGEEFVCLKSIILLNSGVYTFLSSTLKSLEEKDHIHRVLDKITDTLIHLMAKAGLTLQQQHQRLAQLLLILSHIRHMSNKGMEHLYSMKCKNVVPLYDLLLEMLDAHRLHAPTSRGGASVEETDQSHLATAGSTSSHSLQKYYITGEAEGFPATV

Assay [9] addresses Bile acid receptor (Homo sapiens) (UniProt Q96RI1). Description: qHTS assay for small molecule agonists of farnesoid X receptor signaling (AID 588527; calls by dose curve;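 also: 0% = vehicle basal and 100% = reference agonist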). Conditions: HEK293T FXR-UAS-bla, beta-lactamase ratio, 16 h; hits give high values. The essentials:
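Read-out: beta-lactamase reporter fluorescence with CCF4 substrate in GeneBLAzer FXR-UAS-bla HEK293T cells, after 16 h compound exposure at 37 C. Response scaled between DMSO basal (0%) and chenodeoxycholic acid at 100 uM (100%).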

Assay [10] deals with Glucocorticoid receptor (Homo sapiens) (UniProt P04150). The assay is described as follows: qHTS assay for small molecule agonists of glucocorticoid receptor signaling (AID 588532; active = well fitted curve in the direction sought with a large enough effect in the signal ratio, with a control signal flat; the % refers to the signal ratio;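 also: 100% = dexamethasone at 0.1 µM and 0% = DMSO only wells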). Conditions: HeLa MMTV-bla, beta-lactamase ratio, agonist, 18 h; hits give high values; percent of dexamethasone control, DMSO zero. The method in brief: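 Agonist-mode qHTS: GRE-driven beta-lactamase in HeLa cells exposed 18 h to titrated compounds (up to 92 uM), then CCF4 ratio read after 2 h at RT; Hill-fitted EC50, efficacy relative to 0.1 uM dexamethasone.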
Sequence of Glucocorticoid receptor (Homo sapiens) (P04150 whole entry, looked up): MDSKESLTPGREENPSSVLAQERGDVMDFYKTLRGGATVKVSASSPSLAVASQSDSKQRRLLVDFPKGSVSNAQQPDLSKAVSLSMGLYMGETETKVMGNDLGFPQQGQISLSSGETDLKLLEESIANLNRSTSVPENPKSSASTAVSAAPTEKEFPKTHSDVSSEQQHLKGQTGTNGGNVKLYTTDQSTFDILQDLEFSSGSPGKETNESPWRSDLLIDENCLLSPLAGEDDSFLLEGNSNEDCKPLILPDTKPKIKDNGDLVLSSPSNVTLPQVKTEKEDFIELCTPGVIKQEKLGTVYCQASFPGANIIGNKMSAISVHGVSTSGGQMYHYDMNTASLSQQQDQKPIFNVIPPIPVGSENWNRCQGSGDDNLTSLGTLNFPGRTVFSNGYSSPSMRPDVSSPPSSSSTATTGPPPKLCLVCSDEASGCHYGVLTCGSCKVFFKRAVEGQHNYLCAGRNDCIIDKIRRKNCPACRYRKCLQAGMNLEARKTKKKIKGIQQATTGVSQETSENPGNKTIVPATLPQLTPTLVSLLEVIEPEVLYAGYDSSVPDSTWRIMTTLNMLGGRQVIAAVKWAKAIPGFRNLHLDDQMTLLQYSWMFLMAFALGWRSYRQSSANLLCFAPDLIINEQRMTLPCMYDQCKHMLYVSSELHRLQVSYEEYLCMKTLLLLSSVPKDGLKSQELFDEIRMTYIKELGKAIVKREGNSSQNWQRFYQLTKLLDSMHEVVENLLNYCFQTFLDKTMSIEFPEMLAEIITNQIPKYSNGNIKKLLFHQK

Assay [11] has the same target. Description: qHTS assay for small molecule antagonists of glucocorticoid receptor signaling (AID 588533; active = well fitted inhibition curve with a large enough effect in the signal ratio, with a control signal flat, not every such curve was filed as active; the % refers to the signal ratio;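 also: cells stimulated with 2 nM dexamethasone as agonist; % is scaled to controls: 0 for no effect and ±100 for the full control effect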). The following applies: HeLa MMTV-bla, GRE beta-lactamase ratio, antagonist mode, 18 h; series mostly up to 76.8 µM. The essentials: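 Antagonist-mode qHTS: compound titrations added to GRE-bla HeLa cells, then dexamethasone 2 nM final; 18 h, 37 C. CCF4 FRET fluorescence normalized to dexamethasone and DMSO; IC50 from Hill fit.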

Assay [12] deals with Vitamin D3 receptor (Homo sapiens) (UniProt P11473). Description: qHTS assay for small molecule antagonists of vitamin D receptor signaling (AID 588541; calls by dose curve;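 also: receptor activated by calcitriol during compound treatment; % is scaled to controls: 0 for no effect and ±100 for the full control effect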). Conditions: HEK293T VDR-UAS-bla, beta-lactamase ratio, antagonist mode; series mostly up to 76.7 µM. The method in brief: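 Antagonist-mode beta-lactamase reporter assay: HEK293T VDR-UAS-bla cells were exposed to titrated compound alongside 1-alpha,25-dihydroxyvitamin D3 at 3 nM final for 16 h. Values were normalized to the 50 nM agonist control and DMSO basal, with IC50 and efficacy from Hill equation fits.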
Sequence of Vitamin D3 receptor (Homo sapiens) (P11473 whole entry, looked up): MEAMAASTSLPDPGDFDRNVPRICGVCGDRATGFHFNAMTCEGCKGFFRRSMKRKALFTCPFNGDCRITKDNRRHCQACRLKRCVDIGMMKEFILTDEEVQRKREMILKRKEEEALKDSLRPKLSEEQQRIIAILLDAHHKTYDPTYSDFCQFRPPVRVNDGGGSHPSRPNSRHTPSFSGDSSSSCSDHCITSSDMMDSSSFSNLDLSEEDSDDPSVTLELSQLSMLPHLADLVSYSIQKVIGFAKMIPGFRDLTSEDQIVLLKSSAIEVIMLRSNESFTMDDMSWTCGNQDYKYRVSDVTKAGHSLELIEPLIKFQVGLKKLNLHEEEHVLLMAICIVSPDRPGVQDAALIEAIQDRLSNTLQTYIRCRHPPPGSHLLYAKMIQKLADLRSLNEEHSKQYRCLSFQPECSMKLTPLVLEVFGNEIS

Assay [13] has the same target. The assay is described as follows: qHTS assay for small molecule agonists of vitamin D receptor signaling (AID 588543; calls by dose curve;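 also: 0% = DMSO basal and 100% = reference agonist control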). The following applies: HEK293T VDR-UAS-bla, beta-lactamase ratio, 16 h; series mostly up to 76.8 µM. The essentials:
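Agonist-mode beta-lactamase reporter: HEK293T VDR-UAS-bla cells in charcoal-stripped 2% FBS, compound series 16 h 37 C, CCF4 2 h RT. EC50 from Hill fit, scaled against DMSO and 50 nM calcitriol control.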

Assay [14] has as its target Thyroid hormone receptor beta (Homo sapiens) (UniProt P10828). The assay is described as follows: qHTS assay for small molecule agonists of thyroid hormone receptor beta signaling (AID 588545; calls by dose curve;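 also: 0% = DMSO only and 100% = 10 nM T3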). Conditions: TR-UAS-bla GripTite HEK 293, beta-lactamase ratio, agonist mode, 18 h, percent of T3 response, DMSO as zero; series mostly up to 76.7 µM. The essentials: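 Efficacy and EC50 values derive from Hill fits of qHTS titration data, normalized to 10 nM T3 and DMSO-only wells. HEK 293 reporter cells were stimulated for 18 hrs at 37 C, with beta-lactamase activity measured by CCF4 fluorescence.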

Assay [15] has the same target. The assay is described as follows: qHTS assay for small molecule antagonists of thyroid hormone receptor beta signaling (AID 588547; active = well fitted inhibition curve with a large enough effect in the signal ratio, with a control signal flat, not every such curve was filed as active; the % refers to the signal ratio). Conditions: TR-UAS-bla HEK293, beta-lactamase ratio, antagonist mode, 18 h. The method in brief:
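Inhibition of T3-driven (0.4nM final) beta-lactamase reporter activity was measured over 0.59 nM to 92 uM compound after 18 h at 37 C. The cells were GripTite HEK293 TR-UAS-bla in charcoal/dextran-stripped serum, with CCF4 ratio read-out and IC50 from Hill fits.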

The nature of assay [16]: qHTS assay for small molecule agonists of the antioxidant response element (ARE) signaling pathway (AID 651741; active = well fitted activation curve with a large enough effect in the signal ratio; the % refers to the signal ratio; also: potency is read from the fitted curve at half-maximal effect; as to activation: % of control where 0% means no effect). Conditions: HepG2 ARE-bla reporter, beta-lactamase FRET ratio, 16 h; series mostly up to 96 µM. The method in brief:
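Agonist activity is measured as ARE-driven beta-lactamase expression in a stable HepG2 reporter line, using 16 h compound treatment at 37 C and a FRET substrate fluorescence readout after 2 h.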

Assay [17] concerns the target Tumor necrosis factor (Homo sapiens) (UniProt P01375). Description: qHTS assay to identify small molecules that stimulate Tumor Necrosis Factor-alpha (TNF-alpha) secretion (AID 651757; active = well fitted curve in the direction sought with a large enough effect in the signal ratio; the % refers to the signal ratio; also: 0% is about no effect). Conditions: Human cells, HTRF 665/615 ratio; series mostly up to 92.2 µM. The method in brief:
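THP-1 cells, 3000/well; compound 17 hrs, 37 C; add cryptate/XL665 anti-TNF-alpha antibody pair; 3 hr RT; TR-FRET (HTRF) read of secreted TNF-alpha. Quantitative HTS format.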

Assay [18] can be described thus: qHTS assay for small molecule antagonists of the retinoid-related orphan receptor gamma (ROR-gamma) signaling pathway - cell viability counter screen (AID 720652; active = well fitted curve in the direction sought with a large enough effect in the repeat runs; an effect the other way counts as inactive or inconclusive). The following applies: RORgamma reporter cell line viability counter screen; series mostly up to 92.2 µM. The method in brief:
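CHO RORE-LUC/TET-ROR line, 1,000 cells/well, 37 C 5% CO2 5 hr; cpd or DMSO + doxycycline induction, 16 hr. CellTiter-Glo, 30 min RT, luminescence = ATP content.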

Assay [19] has as its target Nuclear receptor subfamily 1 group I member 2 (Rattus norvegicus) (UniProt Q9R1A7). Description: qHTS assay for small molecule activators of the rat pregnane X receptor (rPXR) signaling pathway (AID 651751; call rule not given here; also: 0% is about no effect). Conditions: rPXR reporter cells, luciferase (One-Glo), 24 h.
A short description of assay [20]: qHTS assay for small molecule activators of the human pregnane X receptor (PXR) signaling pathway (AID 720659; call rule not given here; also: 0% is about no effect). The following applies: DPX-2 HepG2 CYP3A4-luciferase, 24 h; series mostly up to 92.3 µM.

The source of these data is PubChem BioAssay (NCATS).

Values joined by “and” are separate entries in the source; they are usually repeats but may differ in a detail not shown here. Identical values can stand only once. A number with no mark means an inactive call. Inconclusive results are not listed. Active and inactive are the calls of the source. Unless noted, calls follow the shape of the dose curve; as a rule, active = well fitted curve in the direction sought with a large enough effect; inconclusive = small, poorly fitted or top-dose-only effect, or another doubt; inactive = no such curve, though single readings can be large; an effect the other way counts as inactive or inconclusive.

Sequence of Bile acid receptor (Homo sapiens) (Q96RI1 whole entry, looked up): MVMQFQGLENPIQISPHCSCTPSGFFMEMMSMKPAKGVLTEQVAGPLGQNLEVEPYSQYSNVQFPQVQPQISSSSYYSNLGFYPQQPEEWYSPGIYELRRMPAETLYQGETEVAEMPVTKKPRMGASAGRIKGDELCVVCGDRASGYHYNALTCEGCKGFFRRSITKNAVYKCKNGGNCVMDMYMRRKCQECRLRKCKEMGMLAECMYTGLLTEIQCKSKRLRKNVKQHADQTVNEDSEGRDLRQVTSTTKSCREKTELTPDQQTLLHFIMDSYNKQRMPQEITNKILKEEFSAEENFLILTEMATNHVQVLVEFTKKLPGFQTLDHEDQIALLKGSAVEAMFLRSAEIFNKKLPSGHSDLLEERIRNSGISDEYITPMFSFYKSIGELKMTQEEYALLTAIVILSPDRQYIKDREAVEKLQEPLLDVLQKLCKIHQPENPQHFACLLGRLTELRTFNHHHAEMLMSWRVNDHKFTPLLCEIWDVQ
Sequence of Nuclear receptor subfamily 1 group I member 2 (Rattus norvegicus) (Q9R1A7 whole entry, looked up): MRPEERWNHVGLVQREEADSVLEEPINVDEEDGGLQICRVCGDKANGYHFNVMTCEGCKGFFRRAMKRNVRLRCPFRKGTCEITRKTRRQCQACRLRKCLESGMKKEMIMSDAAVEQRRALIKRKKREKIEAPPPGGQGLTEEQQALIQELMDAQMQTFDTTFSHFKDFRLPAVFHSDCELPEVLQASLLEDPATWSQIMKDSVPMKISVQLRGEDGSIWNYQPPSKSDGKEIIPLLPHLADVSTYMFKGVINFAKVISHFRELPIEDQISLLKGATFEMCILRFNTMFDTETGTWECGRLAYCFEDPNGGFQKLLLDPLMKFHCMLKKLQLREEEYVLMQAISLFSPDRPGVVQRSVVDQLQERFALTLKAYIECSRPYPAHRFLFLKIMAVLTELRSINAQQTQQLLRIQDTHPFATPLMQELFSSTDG
Sequence of Thyroid hormone receptor beta (Homo sapiens) (P10828 whole entry, looked up): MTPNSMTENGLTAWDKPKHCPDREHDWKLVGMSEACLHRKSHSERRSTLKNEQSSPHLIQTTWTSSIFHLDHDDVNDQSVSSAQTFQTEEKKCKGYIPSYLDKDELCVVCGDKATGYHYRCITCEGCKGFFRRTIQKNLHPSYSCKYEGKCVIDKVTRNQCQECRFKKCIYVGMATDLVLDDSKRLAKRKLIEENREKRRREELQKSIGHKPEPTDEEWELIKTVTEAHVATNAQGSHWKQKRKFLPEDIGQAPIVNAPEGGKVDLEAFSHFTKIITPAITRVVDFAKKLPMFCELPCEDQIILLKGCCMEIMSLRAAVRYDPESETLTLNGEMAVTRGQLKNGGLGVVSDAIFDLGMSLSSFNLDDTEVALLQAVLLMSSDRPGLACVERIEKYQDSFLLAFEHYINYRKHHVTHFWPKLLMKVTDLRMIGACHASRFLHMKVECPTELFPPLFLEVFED
Sequence of Tumor necrosis factor (Homo sapiens) (P01375 whole entry, looked up): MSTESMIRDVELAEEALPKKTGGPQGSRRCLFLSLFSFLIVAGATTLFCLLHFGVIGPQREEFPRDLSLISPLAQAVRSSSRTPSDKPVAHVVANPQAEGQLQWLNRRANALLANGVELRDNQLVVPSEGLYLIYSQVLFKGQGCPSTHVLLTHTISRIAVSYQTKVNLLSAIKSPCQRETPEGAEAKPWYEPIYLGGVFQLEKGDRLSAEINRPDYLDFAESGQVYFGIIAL
Sequence of Cytochrome P450 3A4 (Homo sapiens) (P08684 whole entry, looked up): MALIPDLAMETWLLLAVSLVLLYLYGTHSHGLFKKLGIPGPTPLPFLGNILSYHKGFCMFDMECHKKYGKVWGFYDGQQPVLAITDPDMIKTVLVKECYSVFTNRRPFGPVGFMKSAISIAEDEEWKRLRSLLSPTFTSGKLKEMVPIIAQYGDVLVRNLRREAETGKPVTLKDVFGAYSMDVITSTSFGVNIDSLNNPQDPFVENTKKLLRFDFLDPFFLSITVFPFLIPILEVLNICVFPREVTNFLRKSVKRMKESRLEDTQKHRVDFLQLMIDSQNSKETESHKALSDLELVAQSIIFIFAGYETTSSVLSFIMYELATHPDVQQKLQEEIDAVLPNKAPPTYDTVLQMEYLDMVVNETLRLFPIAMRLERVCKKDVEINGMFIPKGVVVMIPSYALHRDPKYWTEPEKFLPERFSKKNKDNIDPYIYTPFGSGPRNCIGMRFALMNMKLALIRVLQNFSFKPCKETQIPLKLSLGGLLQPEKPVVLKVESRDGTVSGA

As to `ClC(Cl)(Cl)c1ccccc1`, the Potency in [1] is > 92 µM. Besides, the result in assay [2], in assay [12], in [13], in [14], in assay [17] and in [20] was inactive. Also, the Potency entry in assay [3], in assay [4], in assay [5], in assay [6], in [7] and in assay [8] was “inactive” throughout. Also, the Potency entry in assay [11], in assay [16] and in assay [18] was “inactive” in each case. For the same compound, the activation in assay [9] was -1.47% and 0.945%; in assay [10] it was -6.79% and 7.81%. The activity change % (negative = inhibition) in assay [15] was -2.31% and -2.68%. In assay [19], the max response is 1.62% and -4.94%.

`S=C=Nc1cccc2ccccc12`: the call in assay [2], in assay [12], in assay [13], in [14] and in [17] was inactive. Further, the Potency result in [3], in assay [5], in assay [6], in assay [7], in assay [8] and in assay [11] was “inactive” throughout. In addition, in assay [18], the Potency entry was “inactive”. In addition, the results for the activation in assay [9] and in assay [10] were -1.78% and 2.48%, respectively. Besides, in [15], the activity change % (negative = inhibition) is -1.91%. In addition, the Potency in assay [16] was 47.3 µM (active). The max response in assay [19] is 5.78%.

For the compound `Oc1ccc(Cl)cc1Cl`, the Potency in assay [1] is > 92 µM. Further, the compound was called inactive in assay [2], in assay [12], in [13], in [14], in [17] and in assay [20]. Moreover, the Potency result in assay [3], in [5], in assay [7], in assay [8], in [11] and in [16] was “inactive” each time. Moreover, the Potency entry in assay [18] was “inactive”. The activation in assay [9] was -2.46% and -2.63%; in [10] it was -5.35% and -2.01%. For the same compound, the activity change % (negative = inhibition) in assay [15] was 16.9% and -6.49%. The max response in [19] was 0.337% and 1.54%.

Regarding `CCCC(=O)Cl`, in assay [1], the Potency is > 92 µM. Also, the outcome in [2], in assay [12], in assay [13], in assay [14], in assay [17] and in assay [20] was inactive. Also, the Potency entry in assay [3], in assay [4], in assay [5], in assay [6], in [7] and in assay [8] was “inactive” in each case. Also, the Potency result in assay [11] and in assay [18] was “inactive” each time. Further, the activation was 0.327% in assay [9] and 7.24% in assay [10]. The activity change % (negative = inhibition) in [15] was 3.8%. Moreover, the max response in assay [19] is -1.41%.

For the compound `[O-][Br+2]([O-])O`, the Potency in assay [1] is > 92 µM. The compound was called inactive in assay [2], in [12], in [13], in [14] and in [17]. For the same compound, the Potency result in assay [3], in assay [4], in assay [5], in assay [6], in [7] and in assay [8] was “inactive” throughout. The Potency result in assay [11], in assay [16] and in assay [18] was “inactive” each time. Moreover, in [10], the activation was 11.8% and -3.56%. In addition, the activity change % (negative = inhibition) in [15] was 6.91% and -5.45%.
